Bioassay records deposited in PubChem by Broad Institute.
C diff HTS = C. difficile growth inhibition; growth activity, negative = inhibition, % at 16 µg/mL (by protocol); AID 1259249; 0.25% of 86,000 active; Clostridium difficile clinical isolate growth, OD600, 24 h; stronger effect = lower value;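 active means mean growth activity at or below -80% and every replicate also at or below -80%; inconclusive means mean at or below -80% but some replicate above -80%; inactive means mean growth activity above -80%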;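 further: 0% = DMSO wells and -100% = levofloxacin 16 µg/mL wells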
Pf Dd2 inh = P. falciparum Dd2 growth inhibition. 2.3% of 94,000 active. SYBR Green, 72 h; stronger effect = lower value. activity change, % at 10 µM; in the data active means activity change below about -80%; inconclusive means no clear call, values can overlap the other calls
* hit, by the source's call; u = inconclusive; x = no result given. This is a sample that favours compounds with a hit; in the whole collection about 2.3% have one here.

SMILES	C diff HTS	Pf Dd2 inh
C[C@@H]1CN([C@H](C)CO)C(=O)c2cccc(NC(=O)Nc3cccc4ccccc34)c2O[C@@H]1CN(C)C	11.2	-52.4
CCC(=O)N1CC2(C1)CN(Cc1cccc(Cl)c1)[C@H](CO)c1c2c2ccc(OC)cc2n1C	14.3	-92.1*
O=C(C1CCCC1)N1CC(=O)N2[C@H](CO)[C@@H](c3ccc(-c4cccnc4)cc3)[C@@H]2C1	-2.2	6.0
COc1ccc2c3c([nH]c2c1)[C@H](CO)N(Cc1ccc(F)cc1)CC31CCN(C)CC1	5.9	-75.0
CCCNC(=O)N1C[C@H](C)[C@@H](OC)CN(C)C(=O)c2cc(NC(C)=O)ccc2OC[C@@H]1C	0.6	31.3
C[C@@H]1CCCCO[C@@H](CN(C)S(=O)(=O)c2ccccc2)[C@H](C)CN([C@@H](C)CO)C(=O)c2cc(NC(=O)Nc3ccccc3)ccc2O1	x	-27.5
C[C@@H]1CCCCO[C@H](CN(C)Cc2ccc3c(c2)OCO3)[C@H](C)CN([C@H](C)CO)C(=O)c2cc(NS(=O)(=O)c3cccs3)ccc2O1	4.8	-44.2
C[C@H]1CCCCO[C@@H](CN(C)CC2CCCCC2)[C@@H](C)CN([C@@H](C)CO)C(=O)c2cc(NC(=O)Nc3ccc(F)cc3)ccc2O1	0.0	-84.8*
O=C(c1ccncc1)N1CC(=O)N2[C@H](C1)[C@@H](c1ccc(-c3cccnc3)cc1)[C@@H]2CO	-0.6	-86.1*
C[C@H]1CCCCO[C@H](CN(C)C(=O)Nc2ccc3c(c2)OCO3)[C@@H](C)CN([C@@H](C)CO)C(=O)c2cc(NC(=O)Cc3ccccc3)ccc2O1	-1.2	u
COc1ccc2c3c(n(C)c2c1)[C@@H](CO)N(CC1CC1)CC31CN(C(=O)c2ccc3c(c2)OCO3)C1	3.4	-74.1
C[C@@H]1CN([C@H](C)CO)C(=O)c2cc(NC(=O)Nc3cccc4ccccc34)ccc2O[C@@H](C)CCCCO[C@@H]1CN(C)S(=O)(=O)c1ccc(Cl)cc1	8.4	-85.2*
CO[C@@H]1CN(C)C(=O)c2ccc(NC(=O)c3ccc(F)cc3)cc2OC[C@@H](C)N(C(=O)c2ccc(F)cc2)C[C@@H]1C	x	-88.0*
C[C@H](CO)N1C[C@H](C)[C@H](CN(C)Cc2ccc(C(=O)O)cc2)Oc2ccc(NC(=O)Cc3ccccc3)cc2CC1=O	-3.9	9.1
C[C@@H]1CN([C@@H](C)CO)C(=O)c2cccc(NS(=O)(=O)c3ccccc3)c2O[C@@H]1CN(C)Cc1ccc(Oc2ccccc2)cc1	44.1	-62.9
C[C@@H]1CCCCO[C@@H](CN(C)C(=O)Cc2ccccc2)[C@H](C)CN([C@H](C)CO)C(=O)c2cc(NS(=O)(=O)c3ccc(Cl)cc3)ccc2O1	7.6	-25.8
C[C@H](CO)N1C[C@H](C)[C@@H](CN(C)C(=O)Cc2ccccn2)Oc2ncc(C#C[C@@H](C)O)cc2C1=O	-3.1	44.5
CC(C)C#Cc1ccc2c(c1)O[C@@H](CN(C)C(=O)C1CCCCC1)[C@@H](C)CN([C@H](C)CO)S2(=O)=O	8.8	-29.1
C[C@H](CO)N1C[C@H](C)[C@@H](CN(C)C(=O)Nc2cccc3ccccc23)Oc2ccc(NC(=O)Nc3cccc4ccccc34)cc2CC1=O	1.4	-89.2*
COc1cccc(CNC(=O)[C@H]2[C@H](CO)[C@H]3Cn4c(cccc4=O)[C@@H]2N3C(=O)C2CCCC2)c1	-1.2	-81.5*
Cc1noc(C)c1NC(=O)N(C)C[C@@H]1OCCCC[C@@H](C)Oc2ccc(NS(=O)(=O)c3ccc(F)cc3)cc2C(=O)N([C@H](C)CO)C[C@H]1C	-0.1	-3.2
C[C@H]1CCCCO[C@H](CN(C)C(=O)Nc2cccc3ccccc23)[C@@H](C)CN([C@@H](C)CO)C(=O)c2cc(NC(=O)c3ccncc3)ccc2O1	3.7	-76.0
C[C@@H]1CCCCO[C@@H](CN(C)S(=O)(=O)c2ccc(Cl)cc2)[C@H](C)CN([C@H](C)CO)C(=O)c2cc(NC(=O)Nc3ccc(C(F)(F)F)cc3)ccc2O1	14.5	-77.4
C[C@@H]1CN([C@H](C)CO)C(=O)Cc2cc(NS(=O)(=O)c3cccs3)ccc2O[C@@H]1CN(C)S(=O)(=O)c1ccccc1	5.2	4.7
C[C@@H]1CN([C@H](C)CO)C(=O)Cc2cc(NC(=O)Nc3ccc(F)cc3)ccc2O[C@H]1CN(C)CC1CC1	-0.3	10.4
SMILES	C diff HTS	Pf Dd2 inh
C[C@@H]1CN([C@@H](C)CO)C(=O)Cc2cc(NC(=O)NC3CCCCC3)ccc2O[C@H]1CN(C)C(=O)Nc1cccc2ccccc12	-13.7	-91.7*
COc1ccc(S(=O)(=O)Nc2ccc3c(c2)C(=O)N([C@@H](C)CO)C[C@H](C)[C@H](CN(C)S(=O)(=O)c2ccc(Cl)cc2)OCCCC[C@@H](C)O3)cc1	5.0	-60.9
COc1ccc(-c2ccc([C@@H]3[C@@H](CO)N4C(=O)CN(C(=O)C5CCCC5)C[C@@H]34)cc2)cc1	-9.1	-85.6*
C[C@H]1CN([C@@H](C)CO)C(=O)c2c(c3ccccc3n2C)-c2ccccc2CO[C@H]1CN(C)C(=O)Cc1ccccc1	-1.0	-70.2
C[C@@H]1CN([C@@H](C)CO)S(=O)(=O)c2ccc(-c3cccc(C(=O)N(C)C)c3)cc2O[C@@H]1CN(C)Cc1ccc2c(c1)OCO2	2.3	-55.3
C[C@H]1CN([C@@H](C)CO)S(=O)(=O)c2ccc(-c3ccccc3)cc2O[C@H]1CN(C)C(=O)C1CC1	-2.2	-22.2
C[C@H](CO)N1C[C@H](C)[C@H](CN(C)S(=O)(=O)c2ccc(Cl)cc2)OCc2ccccc2-c2ccccc2C1=O	0.8	-84.7*
C[C@@H]1CN([C@@H](C)CO)C(=O)c2cc(C3=CCCCC3)cnc2O[C@@H]1CN(C)C(=O)Nc1ccc(F)cc1	15.8	27.8
C[C@H](CO)N1C[C@H](C)[C@@H](CN(C)C(=O)Nc2cccc3ccccc23)Oc2ccc(NC(=O)Nc3ccc(C(F)(F)F)cc3)cc2CC1=O	15.4	-84.8*
CO[C@@H]1CN(C)C(=O)c2ccc(NC(=O)c3ccc(F)cc3)cc2OC[C@H](C)N(C(=O)c2ccc(F)cc2)C[C@H]1C	x	-39.7
C[C@H](CO)N1C[C@H](C)[C@@H](CN(C)Cc2ccc(Oc3ccccc3)cc2)Oc2c(NS(=O)(=O)c3ccccc3)cccc2C1=O	-9.3	-17.7
C[C@@H]1CN([C@@H](C)CO)C(=O)c2cccc(NC(=O)c3cnccn3)c2O[C@H]1CN(C)Cc1ccc(C(=O)Nc2ccccc2N)cc1	5.7	-92.8*
C[C@@H]1CCCCO[C@@H](CN(C)S(=O)(=O)c2ccc(F)cc2)[C@@H](C)CN([C@H](C)CO)C(=O)c2cc(NC(=O)Nc3ccc(C(F)(F)F)cc3)ccc2O1	x	-81.6*
COc1cccc(CN2CC3(CCN(Cc4ccccn4)CC3)c3c([nH]c4cc(OC)ccc34)[C@H]2CO)c1	4.6	-83.5*
COc1ccc(CN(C)C[C@H]2Oc3ccc(NC(=O)C4CC4)cc3CC(=O)N([C@H](C)CO)C[C@@H]2C)cc1	-7.4	19.5
C[C@@H]1CN([C@H](C)CO)C(=O)c2ccccc2-c2ccccc2CO[C@@H]1CN(C)S(=O)(=O)c1ccc(Cl)cc1	8.0	-49.4
C[C@@H]1CN([C@@H](C)CO)C(=O)c2c(c3ccccc3n2C)-c2ccccc2CO[C@H]1CN(C)C(=O)Cc1ccccc1	-6.5	-86.3*
